For 34 compounds, outcome results are on record in PubChem BioAssay AID2414 (Southern Research Specialized Biocontainment Screening …, 2010).

Results with a measured potency or affinity are listed apart. Activity calls are given as the source filed them. How the calls were made is not given here.

The nature of the assay: cytotoxicity of synthesized analogs in Vero 76, SAR follow-up, cytotoxicity control for West Nile virus antiviral project, Vero 76 cells (AID 2414). The following applies: Vero 76 cells viability, cytotoxicity CC50; series mostly up to 66.6 µM.
In the case of `Nc1ccc2nc3n(c(=O)c2c1)CCC3`, the compound was classed as inactive.

Turning to `O=C(CSc1nc2ccc(F)cc2c(=O)n1-c1ccccc1)Nc1ccc2c(c1)CCC2`, the compound was called inactive. As to `CC(=O)Nc1ccc2nc3n(c(=O)c2c1)CCC3`, the result was inactive.

Take `CC1(O)c2cc(Br)ccc2N=C2CCCN21` (centres undefined): the call was inactive. `OC1c2cc(I)ccc2N=C2CCCN21` (centres undefined): the compound was classed as inactive. Under `CCCCN(C(=O)c1ccccc1Cl)c1nc(-c2ccc(OC)cc2)cs1` stands “inactive”; under `O=c1c2c(F)cccc2nc2n1CCC2`, “inactive”. `COc1ccc(Cn2nc(C)cc2OC(=O)c2c(F)cccc2F)cc1`: the compound was called inactive. Under `COc1ccc(-c2csc(N(Cc3ccccc3)C(=O)c3ccccc3Cl)n2)cc1` stands “inactive”. As for `OC1c2c(F)cccc2N=C2CCCN21` (centres undefined), the entry is “inactive”; as for `Cc1cc(OC(=O)c2c(F)cccc2F)n(Cc2ccccc2)n1`, “inactive”; as for `COc1ccc(-c2csc(N(C)C(=O)c3ccccc3Cl)n2)cc1`, “inactive”. Take `COc1ccc(-c2csc(N(CCCBr)C(=O)c3ccccc3Cl)n2)cc1`: the outcome was inactive. Under `CCCN(C(=O)c1ccccc1Cl)c1nc(-c2ccc(OC)cc2)cs1` stands “inactive”; under `OC1c2cc(Cl)cc(Cl)c2N=C2CCCN21` (centres undefined), “inactive”; under `O=c1c2cc([N+](=O)[O-])ccc2nc2n1CCC2`, “inactive”.

Turning to `Cc1ccc2nc3n(c(=O)c2c1)CCC3`, the call was inactive. As for `Cc1cccc2c(=O)n3c(nc12)CCC3`, the entry is “inactive”; as for `Cc1cccc2nc3n(c(=O)c12)CCC3`, “inactive”. With `O=[N+]([O-])c1ccc2c(c1)C(O)N1CCCC1=N2` (centres undefined), the result was inactive.

Turning to `O=C(CSc1nc2ccccc2c(=O)n1-c1ccc(F)cc1F)Nc1ccc(N2CCOCC2)cc1`, the call was inactive. As for `CC1CC(C)CN(C(=O)CSc2nc3ccccc3c(=O)n2-c2ccc(F)cc2)C1` (centres undefined), the entry is “inactive”. In the case of `O=c1c2cc(I)ccc2nc2n1CCC2`, the compound was called inactive.

On to `COc1ccc(Cn2nc(C)cc2OC(=O)c2ccccc2)cc1`, for which the result was inactive. `OC1c2c(F)cccc2N=C2CCCCCN21` (centres undefined): the compound was classed as inactive. Under `O=C(CSc1nc2ccccc2c(=O)n1-c1ccc(F)cc1)Nc1ccc2c(c1)OCCO2` stands “inactive”; under `O=C(CSc1nc2cccc(F)c2c(=O)n1-c1ccccc1)Nc1ccc2c(c1)CCC2`, “inactive”; under `O=c1c2cccc(Cl)c2nc2n1CCC2`, “inactive”. Take `COc1ccccc1NC(=O)CSc1nc2ccccc2c(=O)n1-c1ccc(F)cc1`: the outcome was inactive. Under `OC1c2c(F)cccc2N=C2CCCCN21` (centres undefined) stands “inactive”.

With `COc1ccc(NC(=O)CSc2nc3ccccc3c(=O)n2-c2ccc(F)cc2)cc1`, the compound was classed as inactive. With `OC1c2cc(Br)ccc2N=C2CCCCN21` (centres undefined), the compound was classed as inactive. Regarding `O=c1c2cc(Cl)cc(Cl)c2nc2n1CCC2`, the outcome was inactive. As for `COc1ccc(Cn2nc(C)cc2OC(=O)c2c(F)ccc(C)c2F)cc1`, the compound was classed as inactive.
